The target in this test is Intestinal-type alkaline phosphatase (Homo sapiens) (UniProt P09923). As to the kind of experiment: human IAP inhibitors, confirmation, biochemical, luminescence, single concentration, uHTS hits (AID 434927).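 Further: plate controls were DMSO wells with enzyme for no effect and wells lacking enzyme for full effect.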 The following applies: purified human IAP, CDP-Star luminescence, 30 min; at 8.3 µM; hits give high values.

Values without a mark were called inactive. The source made the active and inactive calls.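 How the source made its calls: active means inhibition above about 23% in any of six single-dose repeats (limit read from the data); inactive means the rest.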

Sequence of Intestinal-type alkaline phosphatase (Homo sapiens) (P09923 whole entry, looked up): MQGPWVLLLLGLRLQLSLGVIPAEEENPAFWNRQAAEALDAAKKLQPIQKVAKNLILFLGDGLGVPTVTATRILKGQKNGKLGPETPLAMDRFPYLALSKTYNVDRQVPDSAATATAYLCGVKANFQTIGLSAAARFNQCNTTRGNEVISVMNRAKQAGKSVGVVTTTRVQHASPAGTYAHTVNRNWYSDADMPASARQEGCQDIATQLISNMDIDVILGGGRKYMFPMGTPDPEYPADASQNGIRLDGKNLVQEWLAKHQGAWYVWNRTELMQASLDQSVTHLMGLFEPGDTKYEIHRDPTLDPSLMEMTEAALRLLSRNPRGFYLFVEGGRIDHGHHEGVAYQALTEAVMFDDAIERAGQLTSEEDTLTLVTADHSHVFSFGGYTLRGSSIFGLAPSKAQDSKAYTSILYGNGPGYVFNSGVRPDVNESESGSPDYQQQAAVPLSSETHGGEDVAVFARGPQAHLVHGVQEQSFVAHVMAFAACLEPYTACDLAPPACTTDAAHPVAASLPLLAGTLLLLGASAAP

In the case of `Nc1ccc(-c2c3ccc(=O)cc-3oc3cc(O)ccc23)cc1C(=O)O`, the inhibition was 64.5% (active).
Regarding `O=C(COc1ccccc1Cl)N1CCN(c2ccc([N+](=O)[O-])c(N3CCCCC3)c2)CC1`, the inhibition was -60.9%.
As to `COc1cc(Cl)ccc1OCc1cc(C(=O)N2CCCCCCC2)no1`, the inhibition is 34.5% (active).
On to `COc1ccc2nc3cc(Cl)ccc3c(Nc3cc(CN4CCCC4)c(O)c(CN4CCCC4)c3)c2n1`, for which the inhibition was -60.1%.
`CCOC(=O)c1c(C)[nH]c(C(=O)N/N=C/c2cc([N+](=O)[O-])ccc2O)c1C`: the inhibition was 29.6% (active).
For `Cc1ccc(S(=O)(=O)N(CC(=O)Nc2ccc(C)cc2C)C(=O)N2CCN(C)CC2)cc1`, the inhibition was -55.4%.
In the case of `CN(Cc1ccccc1)C(=O)Nc1ccc(Cl)cc1`, the inhibition is -58.7%.
`CCc1nnc(NC(=O)CSc2nnc(C)c(=O)n2N)s1`: the inhibition was 41.3% (active).
Take `COc1ccc(CC2CC(=O)N(c3ccc(C)cc3)C2=O)cc1` (stereo unspecified): the inhibition was 23.2% (active).
Under `O=C(Nc1ccon1)c1nc[nH]c1C(=O)NCc1ccccc1` stands 88.5% (active); under `Cc1ccsc1C(=O)NNC(=S)NC1CCCCC1`, 49.4% (active).
Consider `COc1ccccc1CNC(=O)CN(c1ccc(C)cc1)S(=O)(=O)c1c(C)noc1C`, for which the inhibition is 32.5% (active).
For the molecule `COc1cc(/C=N\NS(=O)(=O)c2ccccc2)cc(OC)c1OC`, the inhibition was 30.7% (active).
As for `CC1(C)C[C@@H](O)CC2(C1)C[C@]1(C)CC(O)[C@H]2C(C)(C)C1` (stereo partly specified), the inhibition was -93.3%.
As to `OC1CN=C2Sc3ccccc3N2C1` (stereo unspecified), the inhibition is -100%.
Regarding `O=C(NN1C(=O)/C(=C/c2ccc(O)c([N+](=O)[O-])c2)SC1=S)c1ccccc1Cl`, the inhibition was 38.9% (active).
